{"source": "PubChem BioAssay AID489028", "about": "(Sanford-Burnham Center for Chemical Genomics, 2010)", "note": "Among all 10,000 compounds or so, about 5,600 (56%) were called active. Cut-off read from the data, not from the text of the source: active = inhibition above about 40%; inactive = the rest. The set was probably picked from earlier hits. These entries were drawn from the full list.", "data": [{"target": "Protein Mdm4 (Homo sapiens) + E3 ubiquitin-protein ligase Mdm2 (Homo sapiens) (UniProt O15151+Q00987)", "sequence (O15151 whole entry, looked up)": "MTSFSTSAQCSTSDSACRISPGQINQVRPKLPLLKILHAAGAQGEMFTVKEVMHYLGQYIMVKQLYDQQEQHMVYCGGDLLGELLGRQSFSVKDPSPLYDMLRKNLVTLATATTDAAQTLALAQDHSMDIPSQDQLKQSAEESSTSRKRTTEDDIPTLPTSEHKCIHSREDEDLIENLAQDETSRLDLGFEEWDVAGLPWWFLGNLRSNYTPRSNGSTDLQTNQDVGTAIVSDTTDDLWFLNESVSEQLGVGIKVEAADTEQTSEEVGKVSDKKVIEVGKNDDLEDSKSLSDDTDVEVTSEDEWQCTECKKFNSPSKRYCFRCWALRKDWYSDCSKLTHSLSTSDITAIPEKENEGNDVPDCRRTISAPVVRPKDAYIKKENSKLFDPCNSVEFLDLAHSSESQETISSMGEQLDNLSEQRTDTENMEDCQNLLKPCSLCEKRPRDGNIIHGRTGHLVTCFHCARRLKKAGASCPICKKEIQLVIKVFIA", "sequence (Q00987 whole entry, looked up)": "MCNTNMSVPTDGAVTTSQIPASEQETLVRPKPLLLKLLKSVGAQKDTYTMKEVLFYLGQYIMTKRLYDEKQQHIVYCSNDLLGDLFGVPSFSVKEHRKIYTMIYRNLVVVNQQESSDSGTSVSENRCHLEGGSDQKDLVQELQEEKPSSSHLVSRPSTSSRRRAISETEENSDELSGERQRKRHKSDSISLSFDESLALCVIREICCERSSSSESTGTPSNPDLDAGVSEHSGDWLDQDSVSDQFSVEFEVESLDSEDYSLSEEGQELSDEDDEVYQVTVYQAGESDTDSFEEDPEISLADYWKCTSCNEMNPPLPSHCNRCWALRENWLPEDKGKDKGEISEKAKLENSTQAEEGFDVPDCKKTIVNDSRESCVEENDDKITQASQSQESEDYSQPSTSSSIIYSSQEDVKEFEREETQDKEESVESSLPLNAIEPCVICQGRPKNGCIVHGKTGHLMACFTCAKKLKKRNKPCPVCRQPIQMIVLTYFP", "assay": "Mdm2-MdmX complex disruptors, retested hits, confirmation, luminescence, single concentration (AID 489028)", "settings": "Mdm2-MdmX binding, luminescent assay; at 8 µM; hits give high values", "values": [{"compound": "O=C1C2(Cl)C3(Cl)C4(Cl)C(Cl)(Cl)C5(Cl)C3(Cl)C1(Cl)C5(Cl)C24Cl", "note": "(stereo not drawn)", "inhibition": "49.5% (active)"}, {"compound": "CCCCCCCCCCCCn1ccc(=N)cc1", "inhibition": "98.3% (active)"}, {"compound": "COC(=O)C1=C(c2ccc(F)cc2OCc2ccccc2)C[C@@H]2CC[C@H]1N2C(=O)NCc1ccc2[nH]ccc2c1", "inhibition": "18.9% (inactive)"}, {"compound": "COC(=O)C1=C(c2ccc(F)cc2OCc2ccccc2)C[C@@H]2CC[C@H]1N2C(=O)NCc1ccc(Cl)cc1", "inhibition": "31.1% (inactive)"}, {"compound": "O=Cc1cn(Cc2ccc(F)cc2Cl)c2ccccc12", "inhibition": "28% (inactive)"}, {"compound": "CNC(=O)O/N=C(\\N)Cc1csc2ccc(Cl)cc12", "inhibition": "90.3% (active)"}, {"compound": "O=C1NC(=O)N(CCc2ccc(F)cc2)C(=O)/C1=C/C=C/c1ccccc1", "inhibition": "57.2% (active)"}, {"compound": "O=c1c2ccccc2nc(/C=C/c2ccc(F)cc2)n1-c1ccccc1O", "inhibition": "31% (inactive)"}, {"compound": "O=C(c1cc2nc(-c3ccccc3)cc(-c3ccccc3)n2n1)N1CCC2(CC1)OCCO2", "inhibition": "16.3% (inactive)"}, {"compound": "CCCCCn1c(=O)c(C(=O)NCc2ccccc2)c(O)c2ccccc21", "inhibition": "5.2% (inactive)"}, {"compound": "CNCC(O)c1cc(F)c(OCc2ccccc2)c(OCc2ccccc2)c1F", "note": "(stereo not drawn)", "inhibition": "17.8% (inactive)"}, {"compound": "Cc1cc2ccccn2c1C(C[N+](=O)[O-])c1c(F)cccc1Cl", "note": "(stereo not drawn)", "inhibition": "99.1% (active)"}, {"compound": "CNC(=O)O/N=C(\\N)Cc1csc2ccccc12", "inhibition": "52.6% (active)"}, {"compound": "CC1(C)Cc2c(C#N)c(N3CCNCC3)nc(-c3ccco3)c2CS1", "inhibition": "24.1% (inactive)"}, {"compound": "CCCCC(=O)N/N=C/c1c(O)n(CCC2=CCCCC2)c(=O)[nH]c1=O", "inhibition": "20.9% (inactive)"}, {"compound": "CC(Cc1ccccc1)NCCC(c1ccccc1)c1ccccc1", "note": "(stereo not drawn)", "inhibition": "19.1% (inactive)"}, {"compound": "CCOc1ccc(-c2cc(C)[n+](CCN(CC)CC)c(-c3ccc(OCC)cc3)c2)cc1", "inhibition": "84.5% (active)"}, {"compound": "N#CC1=C(N)Oc2c(c(=O)oc3ccccc23)C1c1ccccc1OC(=O)c1cccs1", "note": "(stereo not drawn)", "inhibition": "15.1% (inactive)"}]}]}
